# From ChEMBL document CHEMBL1961873, “Compounds: GSK PKIS; Assays: Nanosyn kinase panel” (2012)
# What was measured:
# [1] = biological target: Casein kinase I isoform gamma-2 (Homo sapiens) (UniProt P78368); conditions: at 1 µM
# [2] = biological target: Casein kinase I isoform gamma-3 (Homo sapiens) (UniProt Q9Y6M4); conditions: at 0.1 µM
# [3] = biological target: Casein kinase I isoform gamma-3 (Homo sapiens) (UniProt Q9Y6M4); conditions: at 1 µM
# [4] = biological target: Cyclin-dependent kinase 1 (Homo sapiens) (UniProt P06493); conditions: at 0.1 µM
# Sequence of Cyclin-dependent kinase 1 (Homo sapiens) (P06493 whole entry, looked up): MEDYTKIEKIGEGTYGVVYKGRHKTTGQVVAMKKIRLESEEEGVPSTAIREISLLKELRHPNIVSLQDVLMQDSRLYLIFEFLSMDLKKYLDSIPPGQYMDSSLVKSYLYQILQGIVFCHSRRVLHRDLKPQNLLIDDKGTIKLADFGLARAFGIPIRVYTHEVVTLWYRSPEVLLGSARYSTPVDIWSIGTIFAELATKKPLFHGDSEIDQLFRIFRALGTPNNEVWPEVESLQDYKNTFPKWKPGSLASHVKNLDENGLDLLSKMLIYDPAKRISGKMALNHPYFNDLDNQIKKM
# [5] = biological target: Cyclin-dependent kinase 1 (Homo sapiens) (UniProt P06493); conditions: at 1 µM
# [6] = biological target: Cyclin-dependent kinase 2 (Homo sapiens) (UniProt P24941); conditions: at 0.1 µM
# [7] = biological target: Cyclin-dependent kinase 2 (Homo sapiens) (UniProt P24941); conditions: at 1 µM
# [8] = biological target: Cyclin-dependent kinase 2 (Homo sapiens) (UniProt P24941); conditions: at 0.1 µM; remark: listed apart in the source
# [9] = biological target: Cyclin-dependent kinase 2 (Homo sapiens) (UniProt P24941); conditions: at 1 µM; remark: listed apart in the source
# [10] = biological target: T1, CDK3/Cyclin E (Homo sapiens) (UniProt P24864+Q00526); conditions: at 0.1 µM
# T1 sequence (P24864 whole entry, looked up): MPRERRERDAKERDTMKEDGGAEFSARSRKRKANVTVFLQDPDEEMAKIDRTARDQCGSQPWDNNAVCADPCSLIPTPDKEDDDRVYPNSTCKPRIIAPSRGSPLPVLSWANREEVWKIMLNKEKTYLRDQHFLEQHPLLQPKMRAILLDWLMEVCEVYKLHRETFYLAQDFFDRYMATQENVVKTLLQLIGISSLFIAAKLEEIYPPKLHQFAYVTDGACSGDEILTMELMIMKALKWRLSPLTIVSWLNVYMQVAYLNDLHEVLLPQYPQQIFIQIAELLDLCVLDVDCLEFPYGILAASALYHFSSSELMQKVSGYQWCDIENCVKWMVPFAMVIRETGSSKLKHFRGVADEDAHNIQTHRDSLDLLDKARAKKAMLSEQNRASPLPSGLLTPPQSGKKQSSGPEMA
# T1 sequence (Q00526 whole entry, looked up): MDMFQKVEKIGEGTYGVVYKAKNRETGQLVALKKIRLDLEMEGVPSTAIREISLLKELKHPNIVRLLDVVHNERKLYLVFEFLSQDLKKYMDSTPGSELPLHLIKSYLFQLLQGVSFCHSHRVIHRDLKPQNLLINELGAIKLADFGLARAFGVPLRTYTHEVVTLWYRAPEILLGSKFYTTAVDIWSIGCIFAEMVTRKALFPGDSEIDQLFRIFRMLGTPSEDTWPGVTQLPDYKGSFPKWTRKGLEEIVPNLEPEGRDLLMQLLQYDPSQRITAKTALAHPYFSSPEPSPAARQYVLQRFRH
# [11] = biological target: T1, CDK3/Cyclin E (Homo sapiens); conditions: at 1 µM
# [12] = biological target: Cyclin-dependent kinase 4 (Homo sapiens) (UniProt P11802); conditions: at 0.1 µM
# Sequence of Cyclin-dependent kinase 4 (Homo sapiens) (P11802 whole entry): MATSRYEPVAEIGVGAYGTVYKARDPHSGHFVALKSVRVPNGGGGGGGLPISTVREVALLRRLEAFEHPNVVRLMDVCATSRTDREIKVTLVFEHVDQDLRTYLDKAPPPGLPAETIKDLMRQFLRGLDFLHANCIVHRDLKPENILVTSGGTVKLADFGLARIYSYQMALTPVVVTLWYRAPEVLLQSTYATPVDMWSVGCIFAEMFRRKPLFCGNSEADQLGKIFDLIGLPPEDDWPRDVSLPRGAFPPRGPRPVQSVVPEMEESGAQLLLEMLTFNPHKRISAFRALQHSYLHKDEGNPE
# [13] = biological target: Cyclin-dependent kinase 4 (Homo sapiens) (UniProt P11802); conditions: at 1 µM
# [14] = biological target: Cyclin-dependent kinase 5 (Homo sapiens) (UniProt Q00535); conditions: at 0.1 µM
# Sequence of Cyclin-dependent kinase 5 (Homo sapiens) (Q00535 whole entry, looked up): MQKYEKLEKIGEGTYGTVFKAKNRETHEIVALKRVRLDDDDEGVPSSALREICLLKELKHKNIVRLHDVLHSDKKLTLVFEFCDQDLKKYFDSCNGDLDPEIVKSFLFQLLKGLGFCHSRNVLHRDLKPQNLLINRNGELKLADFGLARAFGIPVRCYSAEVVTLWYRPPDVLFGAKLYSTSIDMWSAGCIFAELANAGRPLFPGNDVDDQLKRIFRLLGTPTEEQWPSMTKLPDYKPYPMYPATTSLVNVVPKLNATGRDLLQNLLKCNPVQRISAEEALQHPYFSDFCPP
# [15] = biological target: Cyclin-dependent kinase 5 (Homo sapiens) (UniProt Q00535); conditions: at 1 µM
# [16] = biological target: Cyclin-dependent kinase 6 (Homo sapiens) (UniProt Q00534); conditions: at 0.1 µM
# Sequence of Cyclin-dependent kinase 6 (Homo sapiens) (Q00534 whole entry): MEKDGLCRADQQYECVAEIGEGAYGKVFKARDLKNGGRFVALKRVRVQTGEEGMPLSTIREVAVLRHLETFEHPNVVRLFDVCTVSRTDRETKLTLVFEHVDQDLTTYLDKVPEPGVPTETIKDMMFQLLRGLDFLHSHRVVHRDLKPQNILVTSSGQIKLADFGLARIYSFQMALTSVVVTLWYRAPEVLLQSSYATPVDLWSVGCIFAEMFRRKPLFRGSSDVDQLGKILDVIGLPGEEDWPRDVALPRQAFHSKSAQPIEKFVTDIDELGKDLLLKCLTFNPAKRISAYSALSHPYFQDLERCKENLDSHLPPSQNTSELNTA
# [17] = biological target: Cyclin-dependent kinase 6 (Homo sapiens) (UniProt Q00534); conditions: at 1 µM
# [18] = biological target: Dual specificity protein kinase CLK2 (Homo sapiens) (UniProt P49760); conditions: at 0.1 µM
# Sequence of Dual specificity protein kinase CLK2 (Homo sapiens) (P49760 whole entry, looked up): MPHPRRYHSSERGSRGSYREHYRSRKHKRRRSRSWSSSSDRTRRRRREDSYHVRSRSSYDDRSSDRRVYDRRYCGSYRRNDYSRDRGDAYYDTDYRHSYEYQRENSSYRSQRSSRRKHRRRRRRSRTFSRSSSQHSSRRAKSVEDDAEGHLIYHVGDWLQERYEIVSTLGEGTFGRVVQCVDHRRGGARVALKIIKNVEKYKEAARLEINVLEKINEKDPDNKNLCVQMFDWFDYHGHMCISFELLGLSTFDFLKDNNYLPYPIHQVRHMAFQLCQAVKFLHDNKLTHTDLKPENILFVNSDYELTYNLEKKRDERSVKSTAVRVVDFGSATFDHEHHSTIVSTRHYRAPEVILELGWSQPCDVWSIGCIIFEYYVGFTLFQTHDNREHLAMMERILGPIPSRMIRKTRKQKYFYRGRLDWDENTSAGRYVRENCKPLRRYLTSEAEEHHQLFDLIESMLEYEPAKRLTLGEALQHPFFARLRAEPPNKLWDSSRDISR
# [19] = biological target: Dual specificity protein kinase CLK2 (Homo sapiens) (UniProt P49760); conditions: at 1 µM
# [20] = biological target: Dual specificity protein kinase CLK3 (Homo sapiens) (UniProt P49761); conditions: at 0.1 µM
# Sequence of Dual specificity protein kinase CLK3 (Homo sapiens) (P49761 whole entry, looked up): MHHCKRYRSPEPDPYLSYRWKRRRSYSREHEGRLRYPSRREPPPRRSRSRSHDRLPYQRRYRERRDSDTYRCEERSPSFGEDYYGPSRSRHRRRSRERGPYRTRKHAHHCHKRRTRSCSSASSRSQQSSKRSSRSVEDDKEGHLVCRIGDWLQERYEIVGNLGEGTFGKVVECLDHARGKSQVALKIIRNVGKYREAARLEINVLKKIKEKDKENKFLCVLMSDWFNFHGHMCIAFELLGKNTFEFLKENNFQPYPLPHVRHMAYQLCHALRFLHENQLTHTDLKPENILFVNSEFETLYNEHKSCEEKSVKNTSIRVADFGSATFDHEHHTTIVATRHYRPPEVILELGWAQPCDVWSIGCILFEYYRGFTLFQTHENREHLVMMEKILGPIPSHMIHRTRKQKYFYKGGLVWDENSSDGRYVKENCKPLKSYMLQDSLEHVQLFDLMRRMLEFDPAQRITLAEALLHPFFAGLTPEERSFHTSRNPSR
# Sequence of Casein kinase I isoform gamma-2 (Homo sapiens) (P78368 whole entry, looked up, canonical isoform): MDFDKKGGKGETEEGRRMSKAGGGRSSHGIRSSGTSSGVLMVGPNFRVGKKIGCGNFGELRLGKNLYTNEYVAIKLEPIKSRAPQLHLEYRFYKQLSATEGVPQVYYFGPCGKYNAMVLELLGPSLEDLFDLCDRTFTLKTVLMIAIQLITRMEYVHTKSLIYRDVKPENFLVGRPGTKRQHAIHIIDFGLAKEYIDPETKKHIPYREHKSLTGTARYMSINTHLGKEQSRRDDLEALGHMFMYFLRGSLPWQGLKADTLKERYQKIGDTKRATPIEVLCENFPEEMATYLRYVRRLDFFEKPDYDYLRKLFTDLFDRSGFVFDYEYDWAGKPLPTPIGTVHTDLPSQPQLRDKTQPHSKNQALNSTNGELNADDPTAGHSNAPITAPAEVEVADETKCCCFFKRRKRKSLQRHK
# Sequence of Casein kinase I isoform gamma-3 (Homo sapiens) (Q9Y6M4 whole entry, looked up, canonical isoform): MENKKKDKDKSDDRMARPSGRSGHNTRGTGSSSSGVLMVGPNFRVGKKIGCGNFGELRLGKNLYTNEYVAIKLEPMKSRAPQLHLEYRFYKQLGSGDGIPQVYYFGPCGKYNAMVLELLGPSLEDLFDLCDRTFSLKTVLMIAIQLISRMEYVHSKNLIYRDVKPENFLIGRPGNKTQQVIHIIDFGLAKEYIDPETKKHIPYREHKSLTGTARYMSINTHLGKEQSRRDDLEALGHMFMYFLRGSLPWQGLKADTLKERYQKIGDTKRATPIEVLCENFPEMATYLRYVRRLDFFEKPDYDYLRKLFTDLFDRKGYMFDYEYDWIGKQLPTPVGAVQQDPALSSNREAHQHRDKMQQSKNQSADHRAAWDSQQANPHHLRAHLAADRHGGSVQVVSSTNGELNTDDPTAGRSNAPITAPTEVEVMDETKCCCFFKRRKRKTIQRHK
SMILES,inhibition [1] [%],inhibition [2] [%],inhibition [3] [%],inhibition [4] [%],inhibition [5] [%],inhibition [6] [%],inhibition [7] [%],inhibition [8] [%],inhibition [9] [%],inhibition [10] [%],inhibition [11] [%],inhibition [12] [%],inhibition [13] [%],inhibition [14] [%],inhibition [15] [%],inhibition [16] [%],inhibition [17] [%],inhibition [18] [%],inhibition [19] [%],inhibition [20] [%]
Fc1ccc(-c2ncn(C3CCNCC3)c2-c2ccnc(Oc3ccc(F)c(F)c3)n2)cc1,1.91,-0.68,1.74,-1.46,2.42,-1.17,-0.54,3.33,6.4,-1.06,-1.08,0.19,3.54,1.99,3.94,-4.37,-0.06,0.86,-0.42,-3.62
Fc1ccc(-c2c(-c3ccncc3)nc3n2CCS3)cc1,-0.73,-3.04,-1.19,-4.51,-4.05,-1.82,-3.21,-1.42,0.06,2.29,-3.24,-2.5,-1.15,-3.5,-3.63,-6.1,-2.27,0.14,0.05,-2.3
COc1cc2ncn(-c3cc(OCc4cccs4)c(C(N)=O)s3)c2cc1OC,-1.86,-0.97,-0.06,-2.79,-0.17,-2.8,6.63,-0.55,4.77,1.28,2.15,-2.57,-2.26,-2.83,-2.03,-5.45,-6.37,2.46,6.46,-1.61
Fc1ccc(-c2ncn(C3CCNCC3)c2-c2ccnc(Oc3ccc4c(c3)OCO4)n2)cc1,9.12,4.73,17.9,0.2,1.39,1.83,3.44,3.24,6.04,-0.22,-0.86,1.48,3.63,0.16,1.51,1.03,2.27,0.55,0.01,0.88
O=C(Nc1n[nH]c2nc(-c3ccc(O)cc3)c(Br)cc12)C1CC1,7.38,1.39,4.72,24.2,64.2,63.1,108,36.5,73,27.5,78.2,42,73.9,14.7,55.3,38.9,74.7,1.45,5.65,2.91
CN(C)CCCNc1nccc(-c2c(-c3ccc(F)cc3)nn3cc(C(F)(F)F)ccc23)n1,-1.02,-3.53,-1.67,-1.9,1.74,-2.76,3.18,-2.39,1.3,0.59,1.62,-2.82,1.54,-1.32,1.69,-1.2,-0.54,1.26,-0.07,-2.82
CCc1cccc(CC)c1/C=C/c1cncc(C(=O)NC)c1,5.11,2.87,4.99,-0.08,1.65,1.26,3.61,2.79,4.02,-0.92,1.62,3.61,4.03,0.43,1.68,3.11,2.84,-1.55,3.8,1.35
NS(=O)(=O)c1ccc(Nc2cc(-c3ccc(O)c(F)c3)n[nH]2)cc1,2.15,-3.13,4.18,10.9,51.7,53.3,78.9,59.9,86.9,9.52,60.1,3.31,23.6,20.1,68.7,21.6,70.9,1.17,3.95,-0.37
NS(=O)(=O)c1ccc(N/N=C2\C(=O)Nc3ccc(-c4cnco4)cc32)cc1,0.36,-3.27,0.29,32.6,66.8,85.8,94.4,67.2,74.7,50,89.2,6.57,42,50.2,71.8,9.49,50.3,5.36,35.9,-3.12
O=C(Nc1n[nH]c2cc(-c3ccccc3)ccc12)C1CC1,4.84,4.39,4.52,0.9,5.76,3.52,11.2,4.57,8.54,2.98,4.6,3.5,9.81,1.28,5.17,1.28,23.7,1.71,2.28,0.78
O=C(Nc1n[nH]c2nc(-c3ccco3)ccc12)C1CC1,1.22,-1.28,0.46,-0.24,2.61,3.24,6.79,-0.16,3.89,0.19,4.64,1.89,2.71,-0.11,1.68,3.9,8.22,-0.38,-0.4,0.26
COc1cc(C)c(N(C)C(=O)CN(C)C)cc1Nc1nc(Nc2cccc(F)c2C(N)=O)c2cc[nH]c2n1,10.4,-0.15,26.6,-4.66,-4.18,-3.41,1.23,-2.41,-2.88,-0.03,0.55,-3.32,-2.23,-3.87,-4.34,-3.28,-2.66,2.65,12.6,-5.35
Cc1ccc(C(=O)NC(C)C)cc1-c1ccc(C(=O)NCC2CC2)cc1,-3.47,-2.79,-1.44,0.57,2.57,0.33,-0.04,-0.92,0.52,1.57,-1.55,-0.49,0.6,0.55,2.73,-1.81,-0.75,-1.1,-0.78,-0.64
C[C@@H](Oc1cc(-n2cnc3ccc(OCC4CCN(C)CC4)cc32)sc1C(N)=O)c1ccccc1Cl,7.87,3.89,5.6,1.74,3.79,3.1,4.03,2.66,5.46,-2.62,-1.61,2.79,7.39,1.33,3.11,0.41,0.37,1.46,7.9,1.64
COc1cccc(/C=N/Nc2ncnc3c2cnn3-c2cccc(OC)c2)c1,3.85,2.41,1.09,1.12,4.16,1.78,5.08,2.49,3.83,-2.31,-2.86,2.17,4.46,0.77,3.98,-0.23,1.15,0.01,0.99,0.55
